Measurements: PubChem BioAssay AID651610 (Broad Institute, 2012)
The campaign covered roughly 360,000 compounds. About 3,900 (1.1%) were called active. The sample as a whole holds a higher share of actives than the screen did. A number with no mark means an inactive call.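 Rule for the calls: active = mean replicate inhibition score of at least 50 and every replicate individually at or above 50; inconclusive = only one of the two criteria met; inactive = mean below 50 and not all replicates reaching 50.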

Test: blockers of JRFL envelope-mediated fusion – HeLa-JRFL effector, CEM21 target cells, luciferase, primary screen (AID 651610);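 note: 0% = plate neutral controls and 100% = maraviroc near 300 nM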
Details: HeLa-JRFL Env/CEM21 cell fusion, active compounds read high; at 16.7 µM unless noted

Row | Structure (SMILES) | inhibition
1 | C[C@@H]1CN([C@H](C)CO)C(=O)c2c(c3ccccc3n2C)-c2ccccc2CO[C@H]1CN(C)C(=O)[C@@H](Cc1ccccc1)N(C)C | -56.3%
2 | C[C@H]1CN([C@@H](C)CO)C(=O)c2ccccc2-c2ccccc2CO[C@@H]1CN(C)S(=O)(=O)c1ccc(C(F)(F)F)cc1 | 22.4%
3 | COc1ccccc1-c1cn(CC[C@H]2CC[C@H](NC(=O)Cc3ccccn3)[C@H](CO)O2)nn1 | 1.37%
4 | COc1ccc(S(=O)(=O)N(C)C[C@H]2OCCCC[C@@H](C)Oc3ccc(NC(=O)c4ccncc4)cc3C(=O)N([C@H](C)CO)C[C@@H]2C)cc1 | 13.6%
5 | COc1ccc2c3c(n(C)c2c1)[C@@H](CO)N(C(C)=O)CC31CCN(C(=O)C2CC2)CC1 | 3.46%
6 | CCNC(=O)c1cc2c(c(-c3cccc(C4=CCCC4)c3)n1)[C@H](CCO)N([S@@](=O)C(C)(C)C)C2 | -0.132%
7 | CN(C(=O)CCN1C(=O)/C(=C/c2ccccc2F)SC1=S)C1CCS(=O)(=O)C1 (stereo not given) | -6.28% [at 12.3 µM]
8 | CCCOc1ccc(F)cc1-c1cc(C(=O)NCc2ccc(F)cc2)[nH]n1 | -16.3% [at 12.3 µM]
9 | O=C(O)c1cc([N+](=O)[O-])c(Nc2cccc3ccccc23)c([N+](=O)[O-])c1 | 1.53% [at 12.3 µM]
10 | CC1CCCCN1S(=O)(=O)c1ccc(C(=O)Nc2nnc(-c3cccs3)o2)cc1 (stereo not given) | 80.2% [at 12.3 µM] (active)
11 | C[C@H](CO)N1C[C@H](C)[C@H](CN(C)CC2CCCCC2)OCCCC[C@H](C)Oc2ccc(NC(=O)c3ccncc3)cc2C1=O | -17.1%
12 | Cc1ccc(S(=O)(=O)NCCC(=O)OCC(=O)N(C)c2ccccc2)cc1 | -4.53% [at 12.3 µM]
13 | CN(C)C(=O)C[C@@H]1CC[C@H](NC(=O)NC2CCCC2)[C@H](CO)O1 | 2.96%
14 | CCOc1c(CNCc2ccc(C(=O)O)cc2)cccc1OC | 1.89% [at 12.3 µM]
15 | C[C@H]1CN([C@@H](C)CO)C(=O)Cc2cc(NC(=O)C3CC3)ccc2O[C@@H]1CN(C)S(=O)(=O)c1cccs1 | -4.09%
16 | C[C@@H]1CN([C@@H](C)CO)C(=O)c2cc(-c3cncnc3)cnc2O[C@@H]1CN(C)Cc1ccncc1 | 1.5%
17 | C[C@@H]1CN([C@H](C)CO)C(=O)c2cc(NS(=O)(=O)c3cn(C)cn3)ccc2O[C@@H](C)CCCCO[C@H]1CN(C)C | 1.08%
18 | C[C@@H]1CN([C@@H](C)CO)S(=O)(=O)c2ccc(C#Cc3ccc(F)cc3)cc2O[C@H]1CN(C)C(=O)NC1CCCC1 | -2.36%
19 | NC(Cc1ccc(F)cc1)c1csc(Nc2nncc3ccccc23)n1 (stereo not given) | 58.7% [at 12.3 µM] (active)
20 | Cn1cccc1Cc1nnc(SCC(=O)NCCc2ccccc2)n1-c1ccc(F)cc1 | 16% [at 12.3 µM]
21 | CN(C)CCCn1c(=O)n(Cc2ccccc2)c(=O)c2c3c(sc21)CCCCC3 | 63.7% [at 12.3 µM] (active)
22 | C[C@H]1CN([C@@H](C)CO)C(=O)Cc2cc(NC(=O)Cc3ccccc3)ccc2O[C@H]1CN(C)S(=O)(=O)c1cccs1 | 98.7% [at 12.3 µM] (active)

Row | Structure (SMILES) | inhibition
23 | CC(=O)Nc1ccc(S(=O)(=O)Nc2ccc(N3CCCCC3)cc2)cc1 | 68.2% [at 12.3 µM] (active)
24 | C[C@H](CO)N1C[C@H](C)[C@@H](CN(C)C(=O)C2CC2)Oc2cc(C#CC(C)(C)O)ccc2S1(=O)=O | -33.6%
25 | Cc1ccc(Cc2c(-c3ccc(Cl)cc3)nc3c4ccccc4ccn23)cc1 | 0.563% [at 12.3 µM]
26 | CC(C)OCCCNc1nc2c(c(=O)n(Cc3ccccc3F)c(=O)n2C)n1C | 4.04% [at 12.3 µM]
27 | CN1CCN(CCCCOc2ccccc2-c2ccccc2)CC1 | 6.99% [at 12.3 µM]
28 | CC(=O)c1ccc(S(=O)(=O)N2CCC3(CC2)OCCO3)cc1 | -7.27% [at 12.3 µM]
29 | CC(=O)Nc1ccc(S(=O)(=O)N2CCN(C3CCCCCCC3)CC2)cc1 | -36.4% [at 12.3 µM]
30 | CCN(CC)C(=O)C1=C(C)N(Cc2ccccc2)C(=O)C(CC(=O)NC(c2ccccc2)c2ccccc2)C1 (stereo not given) | -23.1% [at 12.3 µM]
31 | C[C@@H]1CN([C@@H](C)CO)C(=O)c2cc(NS(C)(=O)=O)ccc2O[C@@H](C)CCCCO[C@@H]1CN(C)S(=O)(=O)c1cn(C)cn1 | -12%
32 | C[C@@H]1CN([C@@H](C)CO)C(=O)c2cc(NC(=O)C3CCCCC3)ccc2O[C@@H](C)CCCCO[C@@H]1CN(C)Cc1ccc(C(=O)O)cc1 | 10.8%
33 | O=C(NCc1ccc2c(c1)OCO2)C12CC3CC(CC(C3)C1)C2 | 8.77% [at 12.3 µM]
34 | COc1cccc(S(=O)(=O)Nc2ccc3c(c2)[C@@H]2C[C@@H](CC(=O)NC4CCCCC4)O[C@H](CO)[C@@H]2O3)c1 | -5.43%
35 | CC(C)OC(=O)c1sc2nc3c(cc2c1N)C(=O)CCC3 | -187% [at 12.3 µM]
36 | O=C(CSc1nc(O)c(Cc2ccccc2)c(=O)[nH]1)Nc1nc2c(s1)CCCC2 | 25.1% [at 12.3 µM]
37 | O=C(Nc1ccn(CCCNCc2ccc3[nH]ccc3c2)c(=O)n1)OCc1ccccc1 | 1.22% [at 12.3 µM]
38 | CCCNC(=O)N(C)C[C@H]1Oc2ncc(-c3ccc(F)cc3)cc2C(=O)N([C@H](C)CO)C[C@H]1C | -0.986%
39 | CCCC(=O)Nc1ccc2c(c1)OC[C@@H](C)N(CC1CCOCC1)C[C@H](C)[C@H](OC)CN(C)C2=O | -7.57%
40 | CCCCNc1cccc2c1S(=O)(=O)N[C@@H](C)CO2 | -0.896% [at 12.3 µM]
41 | COc1ccc(Oc2cn[nH]c2-c2ccc(OC)cc2O)cc1 | 4.87% [at 12.3 µM]
42 | CCC(=O)Nc1ccc2c(c1)OC[C@H](C)N(Cc1ccccc1F)C[C@H](C)[C@@H](OC)CN(C)C2=O | 27.1%
43 | CN1[C@@H]2c3ccc(-c4ccc(F)cc4)c(=O)n3C[C@H]1[C@H](CO)[C@H]2C(=O)NC1CCC1 | 0.501%
44 | O=C(C[C@H]1C[C@@H]2c3cc(NC(=O)C4CCC4)ccc3O[C@@H]2[C@H](CO)O1)NCCN1CCCCC1 | 16.8%

Row | Structure (SMILES) | inhibition
45 | Cc1ccc(-c2noc(CSc3nnc(-c4cccs4)n3C)n2)cc1 | 19.8% [at 12.3 µM]
46 | O=C(NC(Nc1nc2ccc([N+](=O)[O-])cc2s1)(C(F)(F)F)C(F)(F)F)c1ccccc1 | 81.1% [at 12.3 µM] (active)
47 | Cc1cccnc1C(NC(=O)C1CCN(Cc2ccc(Cl)c(Cl)c2)CC1)c1ccc(Cl)cc1 (stereo not given) | 62.7% [at 12.3 µM] (active)
48 | CCCCCCOc1ccc(OC(=O)c2cccnc2)cc1 | 58.2% [at 12.3 µM] (active)
49 | C[C@H](CO)N1C[C@H](C)[C@@H](CN(C)S(=O)(=O)c2ccccc2)Oc2ccc(NC(=O)Nc3ccc(F)cc3)cc2CC1=O | -10.6%
50 | O=C(NCc1ccccc1)[C@H]1CCCN1C(=O)[C@@H]1CCCN1C(=O)c1ccc(Cl)cc1Cl | -35.2% [at 12.3 µM]
51 | COc1ccc2cc(C3=CC(=O)C[C@H](c4ccc5c(c4)OCO5)C3)ccc2c1 | -8.67% [at 12.3 µM]
52 | NC(Cc1ccccc1)c1csc(Nc2cc(Oc3ccccc3)ncn2)n1 (stereo not given) | -44.1% [at 12.3 µM]
53 | Cc1oc2c(F)c(F)c(F)c(F)c2c1S(=O)(=O)Nc1cccc(C(F)(F)F)c1 | 55% [at 12.3 µM] (active)
54 | CCS(=O)(=O)Nc1ccc2c(c1)C(=O)N(C)[C@H]1CC[C@H](CC(=O)NCc3ccccc3F)O[C@H]1CO2 | -0.764%
55 | COCC#Cc1cnc2c(c1)C(=O)N([C@@H](C)CO)C[C@@H](C)[C@@H](CN(C)C(=O)Nc1ccccc1OC)O2 | 2.09%
56 | C=CC[n+]1c(-c2ccc(C)cc2)csc1NNC(=O)Nc1ccccc1 | 77.7% [at 12.3 µM] (active)
57 | O=C(C[C@H]1C[C@H]2c3cc(NS(=O)(=O)c4ccc(F)cc4)ccc3O[C@H]2[C@H](CO)O1)NCc1cc(F)ccc1F | -74.8% [at 12.3 µM]
58 | CCN(C[C@H]1N[C@@](CC)(C(=O)OC)[C@H]2C(=O)N(Cc3ccccc3)C(=O)[C@@H]12)S(=O)(=O)c1ccccc1 | 42% [at 12.3 µM]
59 | C[C@H]1CN([C@@H](C)CO)C(=O)CCCn2nncc2CO[C@H]1CN(C)Cc1ccccc1 | -11.7%
60 | O=C(COC(=O)c1ncc(Cl)c(Cl)c1Cl)NCc1ccccc1 | -4.53% [at 12.3 µM]
61 | COc1ccc(-n2c(C)cc(C(=O)CSc3nnc(-c4cccs4)o3)c2C)cc1 | 89.2% [at 12.3 µM] (active)
62 | CC(C)NC(=O)N(C)C[C@@H]1OCCCC[C@@H](C)Oc2ccc(NC(=O)c3ccccc3)cc2C(=O)N([C@@H](C)CO)C[C@H]1C | -4.61%
63 | COc1ccc(CCN2C(=O)N(c3ccc(OC)cc3)C(=O)C2CC(=O)Nc2ccc(OC)cc2)cc1 (stereo not given) | 9.15% [at 12.3 µM]
64 | CCN(C[C@H]1N[C@@](CC)(C(=O)OC)[C@H]2C(=O)N(Cc3ccccc3)C(=O)[C@@H]12)S(=O)(=O)c1ccc(C(F)(F)F)cc1 | 99.4% [at 12.3 µM] (active)
65 | COC(=O)C1CCN(C(=O)COC(=O)c2cc(S(=O)(=O)N3CCOCC3)ccc2C)CC1 | 72.4% [at 12.3 µM] (active)
